Laboratory results published in ChEMBL document CHEMBL3988442, “University of Dundee, Small-Polar-MMV Screening Library” (2021).
Screen size: about 69,000 compounds; about 420 (0.61%) showed an effect of 50% or more. The list comes from a sample in which strong results are over-represented; it also holds similar structures and randomly drawn compounds.

These compounds were tested against T1, Histidine--tRNA ligase (Leishmania infantum) (UniProt A4I591) (assay: Leishmania infantum Histidine tRNA synthetase (LdHisRS)). Details: 30 µM.
T1 sequence (whole entry): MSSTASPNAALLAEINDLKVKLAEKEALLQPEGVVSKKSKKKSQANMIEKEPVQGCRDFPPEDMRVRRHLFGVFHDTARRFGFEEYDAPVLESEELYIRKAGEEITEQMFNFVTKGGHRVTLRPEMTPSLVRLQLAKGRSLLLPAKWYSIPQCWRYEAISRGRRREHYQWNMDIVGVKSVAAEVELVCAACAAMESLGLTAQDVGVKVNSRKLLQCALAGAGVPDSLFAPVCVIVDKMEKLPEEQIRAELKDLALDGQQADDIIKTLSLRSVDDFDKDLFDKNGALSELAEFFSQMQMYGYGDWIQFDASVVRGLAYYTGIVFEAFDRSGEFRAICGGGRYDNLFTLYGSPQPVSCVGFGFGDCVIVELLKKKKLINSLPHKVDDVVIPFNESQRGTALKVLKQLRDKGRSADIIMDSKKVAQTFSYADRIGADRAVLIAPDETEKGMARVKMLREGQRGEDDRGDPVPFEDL
Assay type: functional
Parameters: scale not given: in the data most compounds retested in dose-response had high values

SMILES	Percent Effect [%]
NCC1Cc2cc(-c3cnccn3)cc(Cl)c2O1 (centres undefined)	11
Cc1cccc(CN2C(=O)CO[C@@H]3CN(Cc4cnn(C)c4)C[C@H]32)c1	23.1
Cc1[nH]/c(=N\C(=O)c2csc(NCC(C)C)n2)sc1C	20.9
Cc1nnc(NCC(c2ccco2)N(C)C)c(C#N)c1C (centres undefined)	54.8
CNC(=O)CN1CC[C@H]2CN(C(=O)c3cccn3C)C[C@H]2C1	2.78
O=C(CN1CCN(c2ncccn2)[C@@H]2CS(=O)(=O)C[C@@H]21)N1CCCCC1	-8.22
CC(NC(=O)N1CCC(OCc2ccccc2)CC1)c1nncn1C (centres undefined)	20.3
CC(C)NC(=O)[C@@H]1C[C@@H]2CCN(Cc3ccoc3)C[C@H]2O1	17.3
CC(O)c1cccc(-n2c(CCC(=O)O)nc3ccccc32)c1 (centres undefined)	40
CC(C)(C)SCCN1CC(=O)N2CC[C@@H](O)C[C@H]2C1=O	10.6
NC(=O)c1ccc(N2CCCCC2)c(NC(=O)c2ccc(F)cc2Cl)c1	65.6
COCCCN(C)C(=O)Cn1cccc(OC)c1=O	107
CC1CCN(c2ncc3c(n2)CN(c2ccc(F)cc2)C3=O)CC1	12.4
CCN(Cc1nc2c(cnn2C)c(=O)[nH]1)Cc1ccco1	15.7
O=C1N(c2cccc(F)c2)Cc2nc(=O)n(Cc3ccccc3Cl)n21	12
CN(C)CCn1c(=O)oc2ccc(NC(=O)C3CCCO3)cc21 (centres undefined)	53.4
CCCn1nc2c(cc1=O)CN(CCS(C)(=O)=O)CC2	40.5
Clc1cc(NCc2ccncc2)nc2[nH]ccc12	71.1
Cc1ncnc(N2CCCN(c3nc4ccccc4s3)CC2)c1C	25.7
COCc1nc2cc(NCc3nc(C)cs3)ccc2o1	106
Cn1cccc1C(=O)N1CC[C@@H]2[C@@H]1CC(=O)N2CC1CCOCC1	19.3
Cc1nccc(-c2cccc(NCC(=O)N3CCNC(=O)C3)c2)n1	14.9
Cc1cnc(N2C[C@H]3C[C@H](C(=O)N4CCN(C)CC4)N(C)[C@H]3C2)nc1	5.05

SMILES	Percent Effect [%]
Cc1csc([C@@H]2C[C@@H]3CCN(C(=O)c4cc(C)on4)C[C@H]3O2)n1	18.4
Nc1cc(N2CCCC(COc3ccc(F)cc3)C2)nc(N)n1 (centres undefined)	24.1
Cc1cc(-c2nn(C)c(Cl)c2CN2CCOCC(O)C2)no1 (centres undefined)	15.2
COc1ccc(-n2c(CCC(=O)O)nc3ccccc32)cc1CO	60
Cc1cccc(-c2noc(CN3CCc4nn(C)c(=O)cc4C3)n2)c1	87.8
CS(=O)(=O)N1C[C@@H]2COC[C@]2(COCC(=O)N2CCCC2)C1	2.73
CCC(C#N)NC(=O)c1sccc1OC (centres undefined)	10.6
CS(=O)(=O)N[C@@H]1CN(C(=O)c2ccccn2)C[C@@H]2CCCO[C@@H]21	15.6
Cc1nc2ccccc2nc1CN(C)CC1CCCN1c1cccnn1 (centres undefined)	34.7
CN1CCCC[C@@H]2[C@H]1[C@@H](c1ccccc1)CCN2C(=O)c1cnccn1	25
Cc1nc(CNCc2cccc(OC34CCCN(CC3)C4)c2)n[nH]1 (centres undefined)	24.7
Cc1nc(-c2ccc(CC(=O)N3CCN(C(=O)C4CC4)CC3)cc2)cs1	21.2
CC(C)NC(=O)N1CC[C@H]2N(C)CC[C@@]2(C(=O)Nc2cccnc2)CC1	9.91
CC(C)CCN1N=C(C(=O)N2CCCCCC2)S(=O)(=O)c2ccccc21	10.2
CCS(=O)(=O)N1CCC2(CC1)CC[C@@]1(C(=O)N(C)C)CN(C(C)=O)C[C@@H]21	12.8
c1cnc(N2CCO[C@H]3CN(Cc4csnn4)C[C@H]32)cn1	26.3
COCCN1C[C@@H]2CN(c3cnccn3)C[C@@H]2C1=O	16
Cc1cc(NC(=O)CN2CCc3nn(C)c(=O)cc3C2)no1	100
CS(=O)(=O)N1CCC2(CC1)CN(CCn1cccn1)C(=O)CO2	65.8
O=C(O)c1ccccc1C1CCN(C2CCN(c3ccccc3)CC2)C1 (centres undefined)	22.7
Cc1ccc(-c2nc(CC(=O)N3CCN(c4cnccn4)CC3)cs2)o1	28.7
Cn1cc(Br)cc(NC(=O)CC2CCC2)c1=O	103
O=C1O[C@@H]2CN(Cc3cc4ccccc4s3)C[C@@H]2N1Cc1ccccn1	2.67

SMILES	Percent Effect [%]
Cc1cc(C(=O)N2C[C@H]3CC[C@@H]2CN(Cc2ccccn2)C3)nc(N)n1	-4.84
Cc1cc(CNc2ccc3nc(C4CC4)sc3c2)no1	27.6
Cn1cccc1C(=O)N1CC[C@H]2[C@@H]1CCC(=O)N2CC1CC1	21.1
COc1cc(CO)c(OC)c2c1OCO2	18.3
CCn1nc2c(cc1=O)CN(Cc1nc(-c3ccccn3)no1)CC2	85.1
CS(=O)(=O)N1C[C@H](NC(=O)c2ccno2)[C@@H]2OCCC[C@@H]21	10
Cc1ncsc1CN1C[C@@H]2CCCO[C@@H]2[C@H](N(C)C(C)C)C1	14
O=C(O)[C@]12CCCN(Cc3ccsc3)C[C@H]1CN(c1ncccn1)C2	10.5
CN1CCN(Cc2nnc(C3CCN(C(CO)CO)CC3)n2C)CC1	80.7
CCOCC(=O)Nc1cc(C)cnc1OC	9.52
COC(=O)N1CCCN(C(=O)c2cccc3cccnc23)CC1	8.26
COc1ccccc1CN(C)C(=O)CN1CC(n2nc(C)cc2C)C1	40.2
c1ccc(CN2CC[C@@H]3O[C@H](COCc4ccncc4)CC[C@@H]32)nc1	10.9
CN(C)C(=O)N1C[C@@H](C(=O)NCc2ccco2)C[C@H]2OCC[C@H]21	0
Cc1cnccc1N1CCCN(C(=O)CCCn2ccnc2C)CC1	12.9
CC(C(=O)NCc1ccc(N2CCNC(=O)C2)cc1)n1cncn1 (centres undefined)	52
O=C(C1CCOCC1)N1CCO[C@H]2[C@H](Oc3ccccn3)CC[C@@H]21	-1
CCC1=N[C@@]2(CC[C@@H]3CN(Cc4ccc(Cl)cc4)C[C@@H]32)C(=O)N1	3.01
CCC(=O)NCC(=O)Nc1c(C)cnn1Cc1cc(F)ccc1F	14.5
CCOCC(O)CNc1cncc(Br)c1 (centres undefined)	46.6
CCc1c(C(=O)N2CCN(C)[C@@H]3CS(=O)(=O)C[C@@H]32)[nH]c2ccccc12	11
O=C1N(c2ccccc2)C[C@H]2CN(C3CCC3)CCN12	22.2
Cc1cccc(C)c1OCC(=O)Nc1cccn(C)c1=O	21

SMILES	Percent Effect [%]
O=C([C@H]1COC[C@H]2CN(CC3CC3)C[C@H]21)N1CCOCC1	10.3
CCCn1nc2c(cc1=O)CN(CC(=O)Nc1cc(C)no1)CC2	18.2
c1cc(-c2ccc3c(c2)CCC32CCN(c3nncs3)CC2)ccn1	66.1
CN(CCN1CCOCC1)C(=O)CCCc1ccccc1	11.4
c1ccc(Oc2ccc(OC34CCCN(CC3)C4)cc2)cc1 (centres undefined)	61.2
CN(C(=O)c1cccnc1)C1CCCN(CCc2ccccc2)C1 (centres undefined)	-1.64
COc1cccc([C@@H]2N[C@H](c3nccs3)Cc3ccsc32)c1OC	9.86
Cc1ccncc1C(=O)N1C[C@H]2CN(CC3CCC3)C[C@@]2(C(=O)O)C1	-1.64
Cc1nc([C@H]2C[C@H]3CN(C(=O)c4ccoc4C)CC[C@@H]3O2)no1	15.1
Cc1cc(C(=O)N2C[C@@H]3CN(S(C)(=O)=O)CCO[C@@H]3C2)c(C)o1	-1.75
O=C1CC(c2ccccc2)c2sc(C(=O)O)c(-c3ccccc3)c2N1 (centres undefined)	13
COc1ccc(C2CC(=O)Nc3nc(N4CCOCC4)sc32)cc1 (centres undefined)	105
COc1ccc(CN2CCO[C@@H]3C[C@@H](C(=O)NC(C)C)C[C@H]32)cc1	25
Cc1ccccc1NC(=O)N1CCN(C(=O)C2CC2)[C@@H]2CS(=O)(=O)C[C@@H]21	4.92
COc1ccc(OC)c(C2CC(=O)Nc3nc(N4CCOCC4)sc32)c1 (centres undefined)	102
CCC(C)Sc1ncc(-c2c(C#N)c(N)nc3c2COCC3)cn1 (centres undefined)	2.17
O=C(NCc1cnn2cccnc12)c1cccc(CC2CCNCC2)c1	60
CC(C)(C)n1ncc2c1NC(=O)CC2c1ccc(C(=O)O)cc1 (centres undefined)	26
COc1ccc(OC)c(C2CCN(CC(C)(C)N3CCOCC3)C2)c1 (centres undefined)	12.7
Cc1ccc(-c2noc(CN3CCc4nn(C)c(=O)cc4C3)n2)cc1	70.7
Cc1cc(C(=O)N2C[C@@H]3COC[C@]3(COCc3cccnc3)C2)no1	12.6
Cc1ccc(CN2C[C@@H]3COC[C@@H](CC(=O)N4CCOCC4)[C@@H]3C2)s1	20.5
FC1(F)CCN(Cc2cccnc2)CC12CCN(c1ccccc1)C2 (centres undefined)	57.3

SMILES	Percent Effect [%]
COc1ccc(NC(=O)CCC(C)C)c(N2CCN(C(C)=O)CC2)n1	11.6
CN(C)C(=O)N1C[C@@H]2CC[C@H](C1)N(Cc1ccc3nsnc3c1)C2	24
COc1cccc(-c2ccc(CNC(=O)c3ccc(=O)n(C)c3)cc2)c1	14.6
CNC(=O)CN1CC[C@H]2CN(C(=O)c3ccccc3F)C[C@H]2C1	16.7
COCCOC(=O)N1CCN2C[C@@H](CO)[C@H](c3ccccc3)[C@H]2C1	2.04
Cn1cc(C(=O)N2CCN(c3ccccc3)CC2)ccc1=O	11
O=C1[C@H]2CN(CC3CCOCC3)C[C@H]2CN1c1ccsc1	8
NC(=O)CS(=O)(=O)Cc1csc(-c2ccc(F)cc2)n1	16.9
COc1ncccc1C(=O)N1CC[C@H]2C[C@@H](c3noc(C)n3)O[C@@H]2C1	46.1
Cc1nccn1-c1ccc(NS(=O)(=O)c2cnn(C)c2)cn1	31.3
COc1cc(N2C[C@H](C(=O)NC3CC3)[C@@H]3CCO[C@@H]3C2)ncn1	3.23
COc1cccc(-c2n[nH]c3c2CN(C(=O)c2cc(C)n(C)n2)CC3)c1	0
Cn1nc(Cn2ccnc2)c2c1CN(c1nccs1)C2	52.6
O=C(NC[C@@]1(COc2cnccn2)C[C@@H](O)[C@@H](O)C1)C1CCCC1	18.9
Cc1noc([C@]23COC[C@H]2CN(C(=O)Cc2ccsc2)C3)n1	9.91
O=C(CC1CCCC1)Nc1ccc(-n2cc(Br)cn2)nc1	10.5
Cc1ccc([C@@]2(O)CC[C@@H]3CN(S(=O)(=O)c4cn(C)nc4C)C[C@@H]32)cc1	-15.8
CN(C)C(=O)CN1C[C@@H]2CC[C@H](C1)N(Cc1cc(F)ccc1F)C2	1.91
CCCOCC1CCN(C(=O)Cn2cccc(OC)c2=O)C1 (centres undefined)	97.4
Cc1cnc(CNCc2cnc(-c3ccccc3C)s2)cn1	11.7
COCCC(=O)N1C[C@H]2CCC[C@@]2(COC)C1	5.77
O=C1CC(c2ccc(C(=O)O)cc2)c2ncn(-c3ccc(Cl)cc3)c2N1 (centres undefined)	55
